Measured values published in PubChem BioAssay (NCI).
About 83,000 compounds went through this panel and 20% of them were active in at least one assay; those are over-represented in the sample as a whole.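 Testing used 96-well plates and a 48-hour single-concentration exposure. Example: -40 means 40% of the starting cells died.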 A number with no mark means an inactive call. The source made the active and inactive calls. How the source made its calls: active means growth percent below 10; inactive means the rest.

How the values were obtained:
Assay in all cases: NCI-60 one-dose screen, 48 h (100 = growth as untreated, 0 = no growth, -100 = all killed)
Details in all cases: 10 µM unless noted
[1] = test system: HCT-15 colon
[2] = test system: HT29 colon
[3] = test system: SNB-75 CNS
[4] = test system: SNB-19 CNS
[5] = test system: U251 CNS
[6] = test system: PC-3 prostate
[7] = test system: SK-MEL-5 melanoma
[8] = test system: UACC-62 melanoma
[9] = test system: LOX IMVI melanoma
[10] = test system: SK-MEL-28 melanoma

SMILES | growth [1] | growth [2] | growth [3] | growth [4] | growth [5] | growth [6] | growth [7] | growth [8] | growth [9] | growth [10]
COC(=O)c1ccc2c(c1)[n+](=O)c(C(C)=O)c(C(F)(F)F)n2[O-] | -77.5% (active) | -56% (active) | -20.5% (active) | -6.44% (active) | -72.2% (active) | -58.1% (active) | -100% (active) | -32.7% (active) | -95.3% (active) | 27%
CCCCCC(=O)Oc1ccc(/C(=C(/C)Cc2ccc(OC)cc2)c2ccc(OCCCN(C)C)cc2)cc1 | 24.6% | 10.8% | 77% | 84.1% | 56.2% | 86.2% | 63.5% | 47.7% | 50.7% | -1.63% (active)
CNC(=O)c1cncc(Cn2nc(C)c(NC(=O)c3ccc(COc4ccc(C(F)(F)F)cc4C)cc3)c2C)c1 | 74.7% | 56.5% | 77.7% | 56.6% | 63.7% | 53.9% | 7.09% (active) | 64.7% | 64.3% | 81.6%
CCN1Cc2nc3sc(C)c(C)c3c(=O)n2C=C1C | 49.7% | 22.1% | 88% | 49.4% | 24.3% | -6.34% (active) | 78.7% | 46.9% | 53.5% | 67.3%
COc1cc(C=O)ccc1OC1OC(COC(C)=O)C(OC(C)=O)C(OC(C)=O)C1OC(C)=O (stereo not given) | 99.3% | 105% | 106% | 103% | 94.2% | 95.8% | 98.2% | 100% | 103% | 110%
COc1ccc(/C=C/C(=O)Nc2cc(/C=C\c3cc(OC)c(OC)c(OC)c3)cc(OC)c2OC)cc1OC | 25.9% | 14.6% | 34.7% | 46.2% | 41.3% | 20.7% | -59.3% (active) | 16.3% | 27.7% | 40.1%
Cc1ccc(/C=N/NC(=O)CSc2nc3ccccc3c(=O)n2Cc2ccc(S(N)(=O)=O)cc2)cc1 | 89.3% | 86.3% | 71% | 89.9% | 93.9% | 89.3% | 74.4% | 78.1% | 82.9% | 93.2%
OC(c1ccc(F)c(C(F)(F)F)c1)c1cnccc1NC1CCCCC1 (stereo not given) | 64.7% | 14.3% | 68.7% | 82.9% | 63.5% | 58.7% | 49.4% | 71.2% | 69.7% | 84.8%
CCc1c2c(nc3ccc(OCc4ccc(B(O)O)cc4)cc13)-c1cc3c(c(=O)n1C2)COC(=O)[C@]3(O)CC | 18% | 3.65% (active) | -7.42% (active) | 8.1% (active) | -12% (active) | 24.4% | -67.5% (active) | -25.1% (active) | -47.8% (active) | 36%
Oc1ccc(OCCOc2ccc(O)cc2)cc1 | 38.4% | 86.9% | 73.8% | 79.2% | 49.5% | 55.7% | 26.8% | 22.5% | 36.4% | 102%
O=C(c1nc2ccccc2[nH]1)C1C(c2ccc(Cl)cc2)C2CC3CCCC[C@H]3N2[C@@]12C(=O)Nc1cc(Cl)ccc12 (stereo not given in full) | 30.2% | 26% | 34.4% | 59% | 49.3% | 31.9% | 50.1% | 59.3% | 35% | 72%
CCOC(=O)CC1CSC(N/N=C/c2ccc(-n3cccn3)cc2)=N1 (stereo not given) | 104% | 99.3% | 101% | 98.9% | 96.9% | 99.6% | 98.1% | 92.5% | 97.4% | 111%
CCCCCCNC(=O)Oc1ccc(/C(=C(\C)c2ccccc2)c2ccc(OCCCN(C)C)cc2)cc1 | 25.9% | 2.7% (active) | 86.8% | 80.5% | 67.3% | 79.7% | 92.9% | 56.1% | 80.2% | 88.3%
NC1[C@H](c2c[nH]c3ccccc23)c2c([nH]c3ccccc23)[C@H]1c1c[nH]c2ccccc12 (stereo not given in full) | 84.8% | 97.6% | 97.2% | 95.2% | 100% | 78.3% | 85.2% | 72.5% | 90.1% | 103%
COc1cc2c(=O)n(CCN)c3c4cc5c(cc4ccc3c2cc1OC)OCO5 | -75.5% (active) | -89.8% (active) | 43.7% | -67.1% (active) | -74.4% (active) | -60.1% (active) | -78.8% (active) | -12.5% (active) | -76.7% (active) | -71.2% (active)
Nc1nc(Nc2ccccc2SSc2ccccc2Nc2nc(N)nc(-c3ccc(C(F)(F)F)cc3)n2)nc(-c2ccc(C(F)(F)F)cc2)n1 | 17.2% | 93.3% | 86.2% | 58% | 41.2% | 29.5% | 88.9% | 68.3% | 27.5% | 95.6%
CC(C)=CCC[C@](C)(O)[C@H]1CC[C@]2(C)[C@@H]1CC[C@@H]1[C@@]3(C)C/C(=C/c4ccccc4)C(=O)C(C)(C)[C@@H]3CC[C@]12C | 93.6% | 99.9% | 67.2% | 88% | 85.8% | 79.6% | 98.7% | 88.2% | 93.4% | 104%
C=C(C)[C@@H]1CC[C@]2(C(=O)N3CCN(C)CC3)CC[C@]3(C)[C@H](CC[C@@H]4[C@@]5(C)C/C(=C/c6cccnc6)C(=O)C(C)(C)[C@@H]5CC[C@]43C)[C@@H]12 | 44.5% | 20.9% | 79.7% | 68.7% | 52.3% | 18.6% | 68.6% | 81.4% | 78.7% | 83.1%
CN(C)CCn1c2ccc(Br)cc2c2nc3ccccc3nc21 | 20.2% | 16.9% | 42.3% | 31.6% | 32.2% | 34% | 46.8% | 57.1% | 14.8% | 84.8%
O=C(CSc1nc2ccccc2[nH]1)NCc1ccccc1 | 105% | 99.4% | 74.5% | 97.8% | 106% | 98.8% | 102% | 95.2% | 98.3% | 102%
COc1ccc(C(=O)CSc2nc(-c3cc(OC)ccc3OC)cc(-c3ccc(Cl)cc3)c2C#N)cc1 | 62.7% | 48.3% | 30.9% | 40.3% | 35.7% | 56.8% | 36.6% | 16.8% | 68.5% | 32.1%
CN1CCN(c2ccc(NC3=C(Cl)C(=O)c4ncccc4C3=O)cc2C(F)(F)F)CC1 | -47% (active) | 78.3% | 96.9% | 101% | 88.6% | 62.9% | 92.8% | 87% | -56.2% (active) | 76.9%
CC1=CCC(OC(=O)C(C)(O)CCC(O)(C(=O)OC2(C)C=CC(O)(C(C)C)CC2)C(C)C)(C(C)C)CC1 (stereo not given) | 103% | 104% | 92.5% | 102% | 98.3% | 113% | 101% | 98.1% | 101% | 114%
O=C(/C=C/c1ccc(F)cc1)c1ccc(NC(=O)N2CCN(c3cc4c(cc3F)c(=O)c(C(=O)O)cn4C3CC3)CC2)cc1 | 101% | 98% | 90.7% | 88.1% | 98.9% | 96.6% | 96.8% | 78.2% | 83.7% | 90.6%
OCc1cnccc1NCCCCOc1ccc(Oc2ccccc2)cc1 | 49.8% | 24.6% | 71.6% | 74.6% | 52.3% | 56% | 15.7% | 61.5% | 45.9% | 70.2%
C=C(C)[C@@H]1CC[C@]2(CN)CC[C@]3(C)[C@H](CC[C@@H]4[C@@]5(C)CCCNC(C)(C)[C@@H]5CC[C@]43C)[C@@H]12 | -92.4% (active) | -85.8% (active) | -27.7% (active) | -58.5% (active) | -89.7% (active) | -10.5% (active) | -9.72% (active) | 29% | -98.3% (active) | -28.3% (active)
